Structures are written as SMILES. Inconclusive results are not listed. Activity calls are given as the source filed them. Rule for the calls: active = hit-call score of the fitted dose curve at least 0.9, where 1 is the maximum; inconclusive = response in the unintended direction; inactive = score below 0.9.

The experiment can be described thus: ATG_M_06_TRANS: Attagene TRANS-FACTORIAL HepG2 Assay for M06 Transcription Factor (Internal Marker) (AID 2282983). Conditions: HepG2 Attagene TRANS M06 internal marker reporter. As to the method:
ATG_TRANS is a cell-based, multiplexed-readout assay that uses HepG2, a human liver cell line, with measurements taken at 24 hours after chemical dosing in a 24-well plate.ATG_M_06_TRANS is one of 30 assay component(s) measured or calculated from the ATG_TRANS assay. It is designed to make measurements of mRNA induction, a form of inducible reporter, as detected with fluorescence intensity signals by Reverse transcription polymerase chain reaction (RT-PCR) and Capillary electrophoresis technology.Data from the assay component ATG_M_06_TRANS was analyzed into 1 assay endpoint. This assay endpoint, ATG_M_06_TRANS, was analyzed in the positive analysis fitting direction relative to DMSO as the negative control and baseline of activity. Using a type of inducible reporter, measures of mRNA for gain-of-signal activity can be used to understand the background control at the transcription factor-level as they relate to the gene . Furthermore, this assay endpoint can be referred to as a secondary readout, because this assay has produced multiple assay endpoints where this one serves a background control function. To generalize the intended target to other relatable targets, this assay endpoint is annotated to the background measurement intended target family, where the subfamily is internal marker.
Human liver HepG2 cells are transiently transfected with multiple reporter transcription units (MRTUs) in 6-well plates using FuGene 6 reagent (Roche; 3 ml FuGene/1 mg DNA). The MRTU constructs are regulated by a cis-regulating element (promoter). […] A major difference between the CIS and TRANS system is that in CIS activities of endogenous TFs are measured, whereas the TRANS assay evaluates changes in activities of exogenous, chimeric NR-Gal4 proteins. […] At the end of 24 hour incubation, total RNA was isolated using TriZol reagent (Invitrogen). The isolated RNA is then reverse-transcribed using oligo(dT) primer and Mo-MLV reverse transcriptase (Invitrogen) with DNAse I (Ambion) treatment for 30 min. The one-tenth of the produced cDNA was amplified by PCR using Taq DNA polymerase (Invitrogen) and two reporter sequence-specific primers. The PCR products were fluorescently labeled by primer extension with 6-arboxyfluorescein (6-FAM) 5'-labeled reporter sequence-specific primer (2 min at 95 C, 20 s at 68 C and 10 min at 72 C) and these products were digested with 5U of HpaI (New England Biolabs) for 2h at 37 C. The fragments were purified using Qiaquick PCR columns (Qiagen), analyzed on an ABI 3130xL genetic analyzer (Applied Biosystems) with peak positions identified by using a set of X-rhodamine (ROX)-labeled MapMarker1000 molecular weight standards (BioVentures). The raw capillary electrophoresis data was processed using Attagraph software (Attagene).
For `CCC(=O)/C=C/C1C(C)=CCCC1(C)C` (stereo not given), the outcome was inactive.

On to `CC(=O)C(C)=O`, for which the call was inactive.

As to `CC(O)C(C)O` (stereo not given), the result was inactive.

As to `O=C(O)COCCN1CCN(C(c2ccccc2)c2ccc(Cl)cc2)CC1` (stereo not given), the result was inactive.

`O=C1NC(=O)c2ccccc21`: the compound was classed as inactive.

With `CCCCCNCCCCC`, the compound was classed as inactive.

Regarding `O=C(O)CCCCCCCC(=O)O`, the outcome was inactive.

Turning to `CC(=O)C=CC1=C(C)CCCC1(C)C`, the compound was called inactive.

In the case of `O=c1oc(=O)c2cc3c(=O)oc(=O)c3cc12`, the result was inactive.

As for `c1ccc2[nH]ccc2c1`, the compound was called inactive.

Regarding `CC(C)[C@H]1CC[C@@H](C)CC1=O`, the outcome was inactive.

Regarding `O=C(COc1ccc(Cl)cc1)N1CCN(Cc2ccc3c(c2)OCO3)CC1`, the compound was classed as inactive.

On to `BrC1CCC(Br)C(Br)CCC(Br)C(Br)CCC1Br` (stereo not given), for which the compound was called inactive.

Take `O=C(Cl)c1cccc(C(=O)Cl)c1`: the compound was called inactive.

Turning to `COc1ccnc(CS(=O)c2nc3cc(OC(F)F)ccc3[nH]2)c1OC` (stereo not given), the compound was classed as inactive.

Take `CCN(CC)c1ccc(C(=C2C=CC(=[N+](CC)CC)C=C2)c2ccc(S(=O)(=O)O)cc2S(=O)(=O)[O-])cc1`: the call was inactive.

Regarding `C=C(C)[C@@H]1CC[C@@H](C)C[C@@H]1O`, the outcome was inactive.

`CC(=O)O[C@]1(C(C)=O)CC[C@H]2[C@@H]3C[C@H](C)C4=CC(=O)CC[C@]4(C)[C@H]3CC[C@@]21C`: the call was inactive.

As for `CN(CCOc1ccc(CC2SC(=O)NC2=O)cc1)c1ccccn1` (stereo not given), the compound was classed as inactive.

Take `CCCCc1ccc(N)cc1`: the compound was called inactive.

For `Nc1cc([N+](=O)[O-])ccc1Cl`, the call was inactive.

As to `Nc1cc([N+](=O)[O-])ccc1O`, the compound was classed as inactive.

Regarding `CC(C)CCCCCCCOC(=O)c1ccc(C(=O)OCCCCCCCC(C)C)c(C(=O)OCCCCCCCC(C)C)c1`, the compound was called inactive.

Consider `CCCCCCC#CC(=O)OC`, for which the outcome was inactive.

As for `CC1(C)OC[C@@H]2O[C@@]3(C(=O)O)OC(C)(C)O[C@H]3[C@@H]2O1`, the compound was called inactive.

With `Cc1ccc(S)cc1`, the outcome was inactive.

With `CCCCOCCOCCOCCOCCO`, the outcome was inactive.

With `Cc1cccc(C)c1[N+](=O)[O-]`, the compound was called inactive.

As to `COc1cc(C=O)ccc1OC(=O)C(C)C`, the compound was called inactive.

Turning to `Cc1ccc(C(=O)O)o1`, the outcome was inactive.

Turning to `OCCOc1cccc(OCCO)c1`, the compound was called inactive.

As for `CC(CCO)CCCC(C)(C)O` (stereo not given), the compound was called inactive.

Consider `CC(C)(C)C(=O)c1ccccc1`, for which the compound was called inactive.

On to `C=C(C)C1CCC(C)CC1O` (stereo not given), for which the compound was called inactive.

Regarding `CC(=O)Nc1ccccc1O`, the compound was classed as inactive.

Regarding `O=[N+]([O-])c1ccc(C=Cc2ccc([N+](=O)[O-])cc2S(=O)(=O)O)c(S(=O)(=O)O)c1`, the outcome was inactive.

As for `CCCCCCCCCC=O`, the call was inactive.

Regarding `O=C(O)c1cccc([N+](=O)[O-])c1`, the compound was classed as inactive.

For the compound `CCCC(=O)OCCC(C)CCC=C(C)C` (stereo not given), the outcome was inactive.

For the compound `CC(C)Oc1ccccc1O`, the outcome was inactive.

Source of the values: PubChem BioAssay (EPA / NIEHS).
